hcDAF12 agonist = H. contortus DAF-12 nuclear receptor activators, primary screen, cell-based, luminescence, HEK293, lit1-tk-luc reporter; activation, % at 6.8 µM; HEK293 hcDAF-12 lit1-tk-luc reporter; 0% DMSO, 100% Δ7-dafachronic acid; 1.4% of 370,000 active;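 active means activation above the mean of all tested compounds plus 3 SD, cut at about 5.5% in these data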;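 further: 100% = response to 3 µM Δ7-dafachronic acid high control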
SMARCA2 activ = SMARCA2 (BRM) function activators, primary screen, cell-based, luminescence, high throughput; 1% of 370,000 active; AID 652017, 2013; activation, % at 9.1 µM; MG213 cells, MMTV-luciferase reporter, dexamethasone, overnight; in the data active means activation above about 7.8%;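 further: 0% = vehicle wells and 100% = reference activator wells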
DAX1 inh-1 = DAX1 (NR0B1) inhibitors, primary screen, cell-based, HEK293, Gal4-DAX1, luciferase luminescence. HEK293 Gal4-DAX1 luciferase reporter. inhibition, % at 6.75 µM. 0.99% of 340,000 active. AID 504766, 2011;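 active means inhibition above the mean over all tested compounds plus 3 SD, cut at about 4.2% in these data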;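 further: 0% = DAX1-transfected cells with DMSO and 100% = empty-vector control cells with DMSO; inhibition shows as a rise in luminescence from relieved DAX1 repression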
Target sequence (P51843 207-470 limits assumed): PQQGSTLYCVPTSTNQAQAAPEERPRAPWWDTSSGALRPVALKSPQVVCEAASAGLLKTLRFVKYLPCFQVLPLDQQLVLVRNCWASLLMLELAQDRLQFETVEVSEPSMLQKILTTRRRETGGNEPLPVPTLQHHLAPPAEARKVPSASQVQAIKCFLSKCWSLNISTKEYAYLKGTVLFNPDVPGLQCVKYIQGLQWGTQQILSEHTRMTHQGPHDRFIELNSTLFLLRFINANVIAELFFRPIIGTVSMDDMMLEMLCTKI
ssDAF-12 act = S. stercoralis DAF-12 nuclear receptor activators, primary screen, cell-based, luminescence, HEK293, GRIP1 co-expression, lit1-tk-luc. Nuclear hormone receptor DAF-12 (Strongyloides stercoralis). HEK293 ssDAF-12/GRIP1 lit1-tk-luc reporter; % of 3 µM dafachronic acid response. activation, % at 6.8 µM. 1% of 370,000 active. AID 652126, 2013;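 active means activation above the mean over all tested compounds plus 3 SD, cut at about 0.9% in these data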;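 further: 0% = DMSO-only wells and 100% = 3 µM delta7-dafachronic acid wells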
hgDAF-12 ag = H. glycines DAF-12 receptor agonists, primary screen, cell-based, luminescence, HEK293, GAL4 fusion, UAS-luciferase; Nuclear hormone receptor DAF-12 (Heterodera glycines), GAL4 fusion; HEK293 GAL4-hgDAF12 UAS-luciferase reporter, agonist luminescence; normalized to butyrate control; activation, % at 6.8 µM; 1.8% of 370,000 active; AID 687014, 2013;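 active means activation above a cutoff set at the mean of all screened compounds plus 3 SD, cut at about 10% in these data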;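 further: 0% = DMSO wells and 100% = sodium butyrate wells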
DAX1 inh-2 = DAX1 (NR0B1) inhibitors on StAR promoter, primary screen, cell-based, luminescence, SF-1 (NR5A1), full-length DAX-1 | HEK293T StAR-luciferase reporter, SF-1/DAX-1 repression relief | inhibition, % at 6.8 µM | 1.1% of 370,000 active | AID 652010, 2013;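 active means inhibition above the mean over all tested compounds plus 3 SD, cut at about 3.6% in these data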;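 further: 0% = DAX-1 cells with DMSO and 100% = cells lacking DAX-1 with DMSO; higher inhibition means more luminescence from relief of DAX-1 repression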
SMARCA2 conf = SMARCA2 (BRM) function activators, confirmation, cell-based, luminescence, triplicate; shares compounds with SMARCA2 activ; MG213 cells, MMTV-luciferase with dexamethasone, overnight; MG213 cells expressing E1A, Rb sequestered; DMSO wells 0%, reference activator 100%; activation, % at 9.1 µM; 30% of 3,500 active; AID 652260, 2013;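 active means activation above its plate's cutoff, the mean activation of tested wells plus 3 SD, cut at about 7.9% in these data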
VP16 Luc act = GAL4-VP16 luciferase reporter activation, counter-screen for SMARCA2 (BRM) activator project, cell-based, pG5luc, luminescence, high throughput. activation, % at 9.1 µM. HEK293 GAL4-VP16 pG5luc reporter; scaled: DMSO wells 0%, SAHA wells 100%. shares compounds with SMARCA2 activ. AID 686939, 2013. 41% of 3,500 active;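 active means activation above the solvent-only control well mean plus 3 SD, averaged across control plates, cut at about 5.2% in these data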
* hit, by the source's call; x = not tested or not shown. Sampled rows, rich in hits. Any-hit rate of the full collection: about 4.8%.

SMILES	hcDAF12 agonist	SMARCA2 activ	DAX1 inh-1	ssDAF-12 act	hgDAF-12 ag	DAX1 inh-2	SMARCA2 conf	VP16 Luc act
Cc1ccc(C(=O)NCc2ccc(F)cc2)s1	0	-1	1	-1	3	0	x	x
CCC(=O)Nc1cccc(NC(=O)c2cc3ccccc3o2)c1	2	8.9*	3	-1	11*	3	3	9.8*
COc1ccc(-n2c(COc3ccc(C)cc3)nnc2SCC(=O)c2ccc(-c3ccccc3)cc2)cc1	-1	0	x	-1	2	-1	x	x
COC(=O)c1ccc(Cn2ccc3ccc(-c4ccc5ccn(C(=O)c6cccc(OC)c6)c5c4)cc32)cc1	-2	1	x	0	5	0	x	x
O=[N+]([O-])c1ccc(N/N=C/C=C/c2ccco2)cc1	0	8.2*	2	-1	2	0	3	6.5*
Cc1ccc(SCCNC(=S)Nc2ccccc2)cc1	-1	8.8*	0	-1	-2	-1	-5	0
C=CCN1[C@H](CC(C)C)COc2cc(N3CCSCC3)ccc2S1(=O)=O	1	-2	x	-2	-1	-1	x	x
COc1cccc2sc(Nc3nnc(-c4cccs4)o3)nc12	4	15*	-1	0	6	0	-2	14*
CC1C(=O)Nc2ccccc2N1C(=O)c1ccc(F)cc1 (configuration not stated)	-1	-1	-2	0	-1	0	x	x
Cc1nn(C)c(C)c1CNC(=O)Nc1ccc(Cl)cc1	1	9.5*	2	-1	7	3	1	6.4*
Cc1cc(S(=O)(=O)N2CCC3(CC2)OCCO3)c(C)cc1Cl	-1	12*	1	-1	0	-1	-3	1
CCN(C(=O)C1CCCN(c2nnc(-n3cccc3)s2)C1)c1ccccc1C (configuration not stated)	-2	-7	x	-1	2	-2	x	x
Cc1ccnc(NC(=O)c2ccccc2[N+](=O)[O-])c1	0	1	0	0	2	1	x	x
Cc1ccccc1NC(=S)NNC(=O)c1ccoc1C	2	2	1	-1	6	1	x	x
CCN1CCN(c2ccc(S(=O)(=O)N3CCOCC3)cc2NC(=O)/C=C/c2ccc([N+](=O)[O-])cc2)CC1	-1	11*	-1	-1	4	-4	35*	2
Cc1occc1C(=O)N/N=C/C1=C(N2CCOCC2)C(=C\c2ccc(Cl)cc2Cl)/CC1	0	12*	-1	-1	7	0	2	0
COC(=O)[C@H](CC(C)C)N1Cc2nnn(Cc3ccc(C)cc3)c2-c2cc(F)ccc2S1(=O)=O	-1	-1	x	-1	-2	0	x	x
N#Cc1c(N)nc2c(c1N)CC(CCl)O2 (configuration not stated)	-1	9.7*	3	-2	4	0	-6	0
O=c1c2ccccc2sn1-c1cccc(Cl)c1	2	13*	-1	-1	2	-2	3	1
O=C1c2ccccc2NC(c2ccccc2Br)N1CCCN1CCOCC1 (configuration not stated)	-1	8.1*	0	-1	-1	0	1	-2
COc1ccc(C(CNC(=O)c2ccc(NS(=O)(=O)c3ccc(F)c(C)c3)cc2)N2CCCC2)cc1 (configuration not stated)	0	0	1	0	-1	3	x	x
COCCCN1C(=O)[C@H](CC(=O)NCc2ccc(C)o2)[C@]2(C(=O)OC)CCCCC=C12	0	-1	x	0	0	0	x	x
O=[N+]([O-])c1cc(O)c2ncccc2c1	1	21*	x	-1	-3	-1	1	2
COc1cccc(-c2cnc3c(NC=O)cc(-c4ccc(N5CCN(C)CC5)cc4)cn23)c1	1	15*	x	-1	4	0	37*	3
COc1cc2[nH]c(=S)n(NC(=O)c3ccccc3)c(=O)c2cc1OC	-2	4	0	0	-1	0	x	x
SMILES	hcDAF12 agonist	SMARCA2 activ	DAX1 inh-1	ssDAF-12 act	hgDAF-12 ag	DAX1 inh-2	SMARCA2 conf	VP16 Luc act
O=C(N[C@H]1C[C@@H]2O[C@H](CO)CC[C@@H]2O[C@@H]1CCc1ccc(-c2cccnc2)cc1)c1cccc(F)c1	0	-1	x	0	2	-1	x	x
C=C1C(=O)[C@]23C[C@H]1CC[C@H]2[C@]1(C)[C@@H](OC(C)=O)CC[C@@](C)(C(=O)O)[C@H]1C[C@@H]3O	1	34*	x	-1	-1	2	9.1*	-2
COc1ccc(OC)c(CNc2ccc3c(c2)nc(C)n3C)c1	-2	-1	1	-2	-1	0	x	x
Cc1[nH]c2ccccc2c1/C=N/NC(=O)c1ccc(N)cc1	5	9.3*	1	0	2	0	3	0
Nc1[nH]c(C(=O)c2ccccc2)c(-c2cccc(C(F)(F)F)c2)c1C(=O)c1c[nH]c2ccccc12	1	-3	x	0	3	0	x	x
COc1ccc(C2CC2C(=O)c2ccccn2)cc1 (configuration not stated)	1	8.6*	1	-1	6	0	5	5
N=C1C(c2nc3ccccc3[nH]2)=C(O)CN1c1ccccc1	1	8.2*	0	-1	5	1	9.0*	7.4*
COc1cccc(CN2CCN(Cc3cccc(Oc4ccccc4)c3)CC2)c1OC	3	-3	1	0	-1	0	x	x
COc1c(F)c(F)c(C(=O)Nc2ccccc2N2CCN(C(=O)C(C)C)CC2)c(F)c1F	2	8.0*	0	0	1	0	-4	-1
COc1ccc(S(=O)(=O)N2CCOCC2)cc1NC(=O)CCCSc1ccccc1	1	9.3*	1	-1	0	1	-2	2
CCCC(=O)Nc1ccc(Br)cn1	0	-1	-1	-2	-2	-1	x	x

Source: PubChem BioAssay (The Scripps Research Institute Molecular Screening Center)
